Screening results (PubChem BioAssay)
Tau fibril ThT: inhibitors of human tau fibril formation, thioflavin T binding. AID 1460. 2.1% of 270,000 active. P10636. Potency, µM (series often up to 57.4 µM), hits mostly inhibitors. recombinant tau K18 P301L, heparin-induced fibrillization, ThT fluorescence; further: nearly all actives have a fitted effect of over 55% in size
Target sequence (P10636 561-689 P618L limits assumed): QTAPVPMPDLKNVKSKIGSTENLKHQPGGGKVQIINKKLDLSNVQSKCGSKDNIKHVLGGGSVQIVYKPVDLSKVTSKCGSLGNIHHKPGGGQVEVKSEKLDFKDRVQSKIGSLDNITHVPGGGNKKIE
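Heparin-induced fibrillization of the P301L-mutant K18 repeat-domain fragment of human tau was followed by ThT binding in quantitative high-throughput format.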
Tau fluor cs: counter-screen for tau fibril formation inhibitors. tau K18 P301L (four-repeat tau fragment) Alexa594 fluorescence, heparin fibrillization. Potency, µM (doses to about 57.7 µM). 0.93% of 280,000 active; further: nearly all actives have a fitted effect of over 55% in size
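Human K18 P301L tau (15 uM unlabeled plus 0.24 uM Alexa 594-labeled, final) in 100 mM sodium acetate pH 7 was mixed with compound and 20 uM heparin and incubated 6 hr at 37 C.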
HPGD block: blocks human HPGD enzyme activity; P15428; purified HPGD, NADH fluorescence kinetic, PGE2 substrate; Potency, µM, usual class: inhibitors; 4.3% of 150,000 active; AID 894; active means well fitted inhibition curve with a large enough effect, not every such curve was filed as active; inconclusive means small, poorly fitted or top-dose-only effect, or another doubt; inactive means no such curve, though single readings can be large or run the other way
Target sequence (P15428 whole entry, looked up): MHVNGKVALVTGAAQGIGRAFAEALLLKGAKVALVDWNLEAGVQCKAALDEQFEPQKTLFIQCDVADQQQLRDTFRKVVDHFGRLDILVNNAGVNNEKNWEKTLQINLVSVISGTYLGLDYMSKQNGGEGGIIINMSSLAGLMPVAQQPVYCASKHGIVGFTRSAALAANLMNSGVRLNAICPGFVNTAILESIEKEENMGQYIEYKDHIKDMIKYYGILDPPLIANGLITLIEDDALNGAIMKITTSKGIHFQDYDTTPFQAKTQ
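NADH formation kinetics: reaction with 30 uM PGE2 and 1 mM NAD+ (final), 20 nM enzyme, Tris-HCl pH 8 with Tween 20, after 15 min compound preincubation at room temperature. Fluorescence change, last versus first of five reads.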
KDM4E inh: JMJD2E (human) inhibition; JMJD2E catalytic domain, FDH-coupled NADH fluorescence (FDH is formaldehyde dehydrogenase); Potency, µM (highest dose often 57.1 µM), usual class: inhibitors; 1.6% of 230,000 active; active means well fitted inhibition curve with a large enough effect, not every such curve was filed as active; inconclusive means small, poorly fitted or top-dose-only effect, or another doubt; inactive means no such curve, though single readings can be large or run the other way; further: nearly all actives have a fitted effect of over 50% in size
ALDH1A1 block: ALDH1A1 (human) enzyme inhibition | P00352 | Purified ALDH1A1, NADH fluorescence, propionaldehyde substrate | Potency, µM (titrated, usually from 75.3 µM), usual class: inhibitors | 7.3% of 220,000 active; active means well fitted inhibition curve with a large enough effect, not every such curve was filed as active; inconclusive means small, poorly fitted or top-dose-only effect, or another doubt; inactive means no such curve, though single readings can be large or run the other way
Tau fibril FP: inhibitors of human tau fibril formation. P10636. K18 P301L tau heparin fibrillization, Alexa594 FP, 6 h. Potency, µM (highest dose often 57.7 µM), usual class: inhibitors. 0.39% of 280,000 active; further: nearly all actives have a fitted effect of over 55% in size
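FP of Alexa 594-tau after heparin (20 uM) induction. Substrate: human K18 P301L, 15 uM unlabeled, 0.24 uM labeled. Buffer 100 mM sodium acetate pH 7. 6 hr, 37 C.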
Hits are given with their value; i = inactive; ? = inconclusive; nt = no result shown; [ ] = remark or other dose. In the library only some 9.9% were active in any assay of this set; here they are far more common. Unless noted, the call rests on the fitted dose curve; in most records, active means well fitted curve in the direction sought with a large enough effect; inconclusive means small, poorly fitted or top-dose-only effect, or another doubt; inactive means no such curve, though single readings can be large; an effect the other way counts as inactive or inconclusive.

SMILES	Tau fibril ThT	Tau fluor cs	HPGD block	KDM4E inh	ALDH1A1 block	Tau fibril FP
Cc1ccc(Nc2nc(N)c([N+](=O)[O-])c(NCCO)n2)cc1C	nt	i[0.0958 µM]	nt	i	nt	i[0.0958 µM]
COc1ccccc1CNC(=O)CCn1c(=O)c2ccccc2n(CC(=O)Nc2ccc(C)cc2C)c1=O	i	i	nt	nt	nt	i
Cc1[nH]n(-c2ccccc2)c(=O)c1C=NCCc1ccccc1	i	i	nt	i	i	i
Cc1cc[n+](-c2nc([O-])sc2/C=N/Nc2ccc([N+](=O)[O-])cc2)cc1	?	?	i	i	14µM	i
Cc1nnc(SCC(=O)NCC2CCCO2)n1-c1ccccc1 (stereo not given)	i	i	i	i	?	i
CCCn1c(=O)c2c(nc(Br)n2CCC)n(C)c1=O	i	i	i	i	i	i
CCOCC(=O)Nc1nc2ccc(OC)cc2s1	i	i	i	i	18µM	i
CCOC(=O)c1oc2c(C)c(O)ccc2c(=O)c1-c1nncn1-c1ccccc1	i	i	i	i	i	i
N#Cc1c(NC(=O)CCC(=O)O)sc2c1CCCC2	i	i	i	i	i	i
CCn1c(SCC(=O)Nc2sc3c(c2C#N)CCCC3)nnc1-c1ccco1	i	i	i	i	i	i
Cc1noc(NC(=O)c2ccccc2)c1C#N	i	i	i	i	10µM	i
CCOC(=O)CSc1nc2cc(OC)ccc2cc1C#N	5µM	?	i	?	?	i
O=Cc1cn(-c2ccc(F)cc2)c2ccccc12	i	i	i	i	2µM	i
O=[N+]([O-])c1cc(Cc2ccccc2)cc(C=Nc2ccc(N3CCOCC3)cc2)c1O	10µM	?	5µM	16µM	?	?
Cn1cccc1/C=C1\SC(=S)N(NC(=O)c2ccccc2O)C1=O	7.94µM	?	nt	i	nt	i
Cc1ccc(NC(=O)C(c2ccc(Cl)cc2Cl)N2CCCC2)cc1 (stereo not given)	i	i	i	i	i	i
COc1ccc2c(c1)Cc1sc(NC(=O)c3cccc(Cl)c3)nc1-2	?	i	nt	nt	nt	i
O=C1C(C2=C(O)c3ccccc3C2=O)=Nc2ccccc21	7.08µM	?	i	?	1.26µM	?
CC1SC(c2ccc(Cl)cc2Cl)NC1=O (stereo not given)	i	i	i	i	i	i
COc1cccc(OCCNc2cc(Cl)ccc2[N+](=O)[O-])c1	8.9µM	i	i	i	i	i
Cc1ccc(NC(=O)C(OC(=O)c2ccc(O)cc2)c2ccccc2)cc1Cl (stereo not given)	i	?	i	i	?	28.2µM
O=Cc1cn(-c2ccccc2)nc1-c1ccncc1	i	i	nt	i	2.51µM	i
CCOc1ccc(Nc2n[nH]c(=S)s2)cc1	?	i	nt	i	1.26µM	i
COc1ccc(NC(=O)CC(C)(C)C)c([N+](=O)[O-])c1	i	i	i	i	i	i
COc1cccc2sc(N(Cc3cccnc3)C(=O)COc3ccccc3)nc12	i	i	nt	nt	nt	i
SMILES	Tau fibril ThT	Tau fluor cs	HPGD block	KDM4E inh	ALDH1A1 block	Tau fibril FP
Cc1cccc(C)c1-n1c(C)cc(/C=N/NC(=O)CSc2ncccn2)c1C	?	i	i	i	10µM	?
O=C(COc1ccc([N+](=O)[O-])cc1)Nc1ccc(C(=O)Nc2ccccc2C(=O)O)cc1	?	i	nt	i	12.6µM	?
CC1CCN(S(=O)(=O)c2cn(CC(=O)Nc3ccc(F)c(Cl)c3)c(=O)c3ccccc23)CC1	i	?	nt	nt	nt	10µM
CCc1nc(SCC(=O)c2cc(C)ccc2C)n[nH]1	i	i	40µM	?	?	i
Cc1ccc(Cl)cc1N1CCN(C(=O)CCS(=O)(=O)c2cccc3nonc23)CC1	i	i	i	i	22.4µM	?
CC1CCN(C(=O)CN2CC(C)Sc3ccccc32)CC1 (stereo not given)	i	i	nt	nt	nt	i
COc1ccc(C(CC(=O)Nc2cccc(C)c2C)N2Cc3ccccc3C2=O)cc1 (stereo not given)	i	i	nt	nt	nt	i
O=C(CCl)N(c1ccc(Cl)cc1)c1c[nH]c2ccccc12	?	?	i	i	7.1µM	i
COc1ccc(N)c2c1C(=O)c1ccccc1C2=O	15.8µM	i	i	i	?	?
NCS(=O)(=O)O	nt	nt	i	nt	i[13.5 µM]	nt
CCS(=O)(=O)Nc1ccc(C(=O)c2ccccc2)cc1	i	i	0.282µM	i	i	i
Fc1ccc(NC(=S)NNc2ncc(C(F)(F)F)cc2Cl)c(F)c1	i	i	nt	i	4.47µM	i
COc1ccc(CNC(=O)c2ccc(N3CCCC3)c(NC(=O)NCc3ccc(F)cc3)c2)cc1	i	i	nt	nt	nt	i
O=CN/N=C/c1c(O)ccc2ccccc12	i	i	nt	11µM	nt	i
COC(=O)c1ccc(NC(=O)CSc2nccn2Cc2ccc(Cl)cc2)cc1	i	i	nt	nt	nt	i
Cn1c(SCc2ccc(Cl)cc2)nnc1-c1ccc2nonc2c1	i	i	nt	i	nt	i
COc1ccc(C(=O)Nc2ccc(C3=NNC(=O)CC3C)cc2NC(=O)c2ccc(OC)cc2)cc1 (stereo not given)	i	i	nt	?	2µM	i
CCN(CC)c1ccc(/C=N/NC(=O)Nc2ccccc2)cc1	14.1µM	14.1µM[quencher]	nt	?	?	i
COc1ccc(/C(C)=C(\C#N)C(=O)OC(C)C)cc1OC	i	i	?	i	i	i
COc1ccc(-c2noc(-c3ccc(NCC4CCCO4)c([N+](=O)[O-])c3)n2)cc1OC (stereo not given)	i	i	nt	nt	nt	i
COc1ccc(CC(=O)Nc2ccc3nc(Nc4cccc(Cl)c4)cc(C)c3c2)cc1OC	?	2.5µM[quencher]	nt	nt	nt	?
CCS(=O)(=O)c1ccc(N=Nc2ccc(O)c3ncccc23)c(OC)c1	?	?	nt	14.1µM	i	i
COC(=O)CCC(=O)Nc1ccc(OC)cc1	i	i	i	i	?	i
CCN1CCc2nc3sc(C(=O)Nc4cccc(Cl)c4C)c(N)c3cc2C1	10µM	?	nt	nt	nt	i
CCc1cc(SC#N)cc(C)c1NC(=O)CCl	i	i	15.8µM	i	i	i
CCOc1ccc(/C=C2/SC(=S)N(C(C(=O)O)c3ccccc3)C2=O)cc1OCC (stereo not given)	15.8µM	i	nt	?	?	?
O=C(OCC#CCSc1nnc(-c2cccc3ccccc23)o1)c1ccco1	?	i	?	?	?	i
OCCN1CCN(Cc2cc(Cl)c3cccnc3c2O)CC1	?	i	i	22µM	?	?
Cc1ccc(Cl)cc1N(C)C(=O)c1sc2nc3n(c(=O)c2c1C)CCCC3	?	i	nt	nt	nt	?
